In PubChem BioAssay AID1619 (SRMLSC, 2009):
Hit rate of the full screen: of about 220,000 compounds, about 830 (0.38%) were called active.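 How the source made its calls: active means compound inhibiting the enzyme by more than half at any dose during confirmatory dose-response retesting; inconclusive means strong single-dose inhibitors picked by rank but not retested; inactive means the rest.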 A selection follows. Results with a measured potency or affinity are listed apart.

biological target: Leucine aminopeptidase (Plasmodium falciparum (isolate 3D7)) (UniProt Q8IL11); assay: P. falciparum M17LAP inhibitors, primary screen, biochemical, fluorogenic H-Leu-NHMec substrate, 1536-well (AID 1619); conditions: recombinant M17LAP, H-Leu-NHMec fluorogenic kinetic assay; at 30 µM; stronger effect = higher value;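 further: plate controls were full reaction with DMSO carrier for no effect and no enzyme background for full effect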
Sequence (Q8IL11 whole entry, looked up): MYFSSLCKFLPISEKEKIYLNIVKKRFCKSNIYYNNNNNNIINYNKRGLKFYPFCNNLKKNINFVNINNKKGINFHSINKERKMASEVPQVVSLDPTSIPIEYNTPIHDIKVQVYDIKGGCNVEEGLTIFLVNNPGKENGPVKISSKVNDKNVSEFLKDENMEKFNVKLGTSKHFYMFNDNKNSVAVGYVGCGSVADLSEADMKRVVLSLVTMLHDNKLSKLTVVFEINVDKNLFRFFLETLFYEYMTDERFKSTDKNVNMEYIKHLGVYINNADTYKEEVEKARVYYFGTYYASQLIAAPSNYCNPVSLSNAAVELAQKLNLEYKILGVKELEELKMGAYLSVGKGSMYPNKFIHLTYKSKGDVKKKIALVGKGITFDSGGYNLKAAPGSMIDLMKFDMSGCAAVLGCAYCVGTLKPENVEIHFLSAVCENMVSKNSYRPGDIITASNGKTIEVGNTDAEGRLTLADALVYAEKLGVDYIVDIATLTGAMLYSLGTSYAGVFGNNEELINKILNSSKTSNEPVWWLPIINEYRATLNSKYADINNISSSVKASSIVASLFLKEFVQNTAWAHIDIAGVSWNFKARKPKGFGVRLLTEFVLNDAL

inhibition, inactive:
O=C(NCc1ccco1)C1CC(c2ccc(Cl)cc2)=NO1 (stereo not given) 2.33%, O=Nc1c(O)n(Cc2ccc(Cl)cc2Cl)c2ccccc12 -0.24%, CC(C)(C)c1cc(C(=O)O)n(Cc2ccc(Cl)cc2Cl)n1 -0.53%, O=C(COC(=O)C1(c2ccc(Cl)cc2)CCCC1)NCc1ccco1 -0.44%, Fc1ccc(/C=N/NC(=S)Nc2cccnc2)cc1F 8.17%, Oc1ccc(/C=N/NC(=S)Nc2cccnc2)cc1 33.2%, O=C(CSc1nnc(-c2ccc(Cl)cc2)n1Cc1ccco1)NCc1ccc2c(c1)OCO2 7.75%, O=C(N/N=C/c1cccs1)c1cccc2cc[nH]c12 8.58%, CCS(=O)(=O)C1=NN2C(=N)/C(=C\c3ccc(SCc4ccco4)o3)C(=O)N=C2S1 33.6%, C=CCOc1ccc(/C=C2\C(=N)N3N=C(S(=O)(=O)CC)SC3=NC2=O)cc1OC 1.58%, COc1ccc(/C=C/C(=O)NCC(=O)N2CCC(N(C)CCN3CCOCC3)CC2)cc1OC 0.93%, COC(=O)c1sc2nc(CN3CCN(c4ccc(OC)cc4)CC3)[nH]c(=O)c2c1C 0.73%, O=C(COC(=O)c1ccccc1NC(=O)C1CC1)c1ccc2c(c1)OCCO2 12.2%, CC(C)C(=O)Nc1ccccc1C(=O)OCC(=O)c1ccc2c(c1)OCCO2 0.77%, O=Cc1ccc(-c2cccc(C(=O)O)c2)o1 17%, O=C1c2ccccc2C(=O)N1CCCc1nc(-c2ccncc2)no1 -5.77%, CCOC(=O)N1CCN(C(=O)CCN2C(=O)COc3ccc(C)cc32)CC1 -3.49%, Cc1c(NC(=O)CSc2nc3ccccc3s2)c(=O)n(-c2ccccc2)n1C 14.2%, CN1CCC(Oc2ccccc2Sc2ccccc2)CC1 2.7%, Cc1ccc(S(=O)(=O)Nc2ccccc2C(=O)Nc2ccc(S(=O)(=O)Nc3nccc(C)n3)cc2)cc1 -17.2%, CC(=O)Nc1ccc(NC(=O)CSc2nnc(C)c(=O)[nH]2)cc1 5.47%, Cc1cccc(C)c1NC(=O)CSc1nnc(C)c(=O)[nH]1 15.2%, Cc1nnc(SCC(=O)Nc2ccccc2)[nH]c1=O 41.7%, Cc1nnc(SCC(=O)Nc2ccc3c(c2)OCO3)[nH]c1=O 6.76%, O=c1c2ccccc2nnn1Cc1ccc2ccccc2c1 -5.34%, COc1ccc(-n2c(SC(CN3CCCCC3)CN3CCCC3=O)nc3ccccc3c2=O)cc1 (stereo not given) 0.58%, CCOC(=O)C1=C(O)/C(=C/c2ccc(OCC(=O)O)c(OCC)c2)SC1=Nc1ccccc1 43.5%, CCOC(=O)C1=C(O)/C(=C/c2ccc(OCC(=O)O)c(OC)c2)SC1=Nc1ccc(OCC)cc1 38.5%, CCOc1cc(C=C2C(=O)c3ccccc3C2=O)ccc1OCC(=O)Nc1ccc(C)cc1 6.24%, CCOC(=O)C1=C(O)/C(=C/c2ccc(OCC(=O)O)c(OC)c2)SC1=Nc1ccc(OC)cc1 41.7%, Cc1ccc(C(=O)Nc2nc3ccc(S(C)(=O)=O)cc3s2)o1 48.6%, CCOc1cc(S(=O)(=O)NC2CCCCCC2)ccc1F 4.34%, Cc1nc(CSc2nnc(Nc3cccc(C)c3C)s2)cs1 22.7%, Cc1cccc(Nc2nnc(SCC(=O)N(C)C3CCS(=O)(=O)C3)s2)c1C (stereo not given) 35%, Cc1ccc(Nc2nnc(SCC(=O)c3ccc(Br)s3)s2)c(C)c1 27.2%, CCc1ccc(Nc2nnc(SCC(=O)N(C)C3CCS(=O)(=O)C3)s2)cc1 (stereo not given) 6.41%, O=C1CCCCC1Sc1nnc(Nc2ccccc2)s1 (stereo not given) 16.7%, Cc1cccc(Nc2nc3ccccc3s2)c1C 0.94%, Cc1ccc(Nc2nnc(SCC(=O)NC3CCS(=O)(=O)C3)s2)c(C)c1 (stereo not given) 9.77%, Cc1cccc(Nc2nnc(SCC3CCCCO3)s2)c1C (stereo not given) 13.4%, CCSc1ccc2cc(OC)ccc2[n+]1CC 2.2%, Cc1ccc(NC(=O)CNCc2ccccc2)cc1Br 1.6%, CCC(C)(C)n1nnnc1CN1CCN(C(c2ccccc2)c2ccccc2)CC1 7.37%, O=C1CSC2(CCCCC2)N1CCO 15.1%, O=S1(=O)CCC(NC(=S)NC2CCS(=O)(=O)C2)C1 (stereo not given) 1.24%, CCOCCCNC(=S)N1C2CCC1CC(NC(=O)NC13CC4CC(CC(C4)C1)C3)C2 (stereo not given) 2.02%, C=CC(=O)N=c1sc2ccccc2n1-c1ccccc1 -2.28%, c1ccc(-c2ccccc2OCCCN2CCCCCC2)cc1 -1.36%, Cc1cccc(NS(=O)(=O)c2cnc[nH]2)c1 -0.29%, CCCCN=C(C)C1=C(O)CSC1=O 12.4%, Cc1ccc(Nc2nnc(SCC3CCCCO3)s2)cc1 (stereo not given) 13.8%, CC(C)c1ccc(Nc2nnc(SC3CCOC3=O)s2)cc1 (stereo not given) 32.8%, Cc1cc(C)n(-c2ccc(C(=O)Nc3nnc(C4CC4)s3)cc2)n1 4.37%, COc1ccc(OC)c(NC(=O)c2ccc(CSc3nnc(C)s3)cc2)c1 -1.27%, N/C(=N\OC(=O)COc1ccc(Br)cc1Cl)c1ccccn1 -6.93%, O=C1C(C2=NC(c3ccccn3)C3C(=O)N(c4ccc(Cl)cc4Cl)C(=O)C23)=C(O)c2ccccc21 (stereo not given) 3.81%, O=C(C1=NN(c2ccccc2)C2C(=O)N(c3ccc(Cl)cc3)C(=O)C12)c1ccccc1 (stereo not given) 4.99%, O=C1C(C2=NC(c3ccccn3)C3C(=O)N(c4ccc(OC(F)(F)F)cc4)C(=O)C23)=C(O)c2ccccc21 (stereo not given) -6.84%, O=C1C(C2=NC(c3ccccn3)C3C(=O)N(c4ccccc4)C(=O)C23)=C(O)c2ccccc21 (stereo not given) -11%, O=C(NNC(=O)c1cccc2ccccc12)c1ccc(-c2ccccc2)cc1 -1.51%
